A selection follows.
aSyn 5UTR act: Activators via SNCA 5'UTR binding, MLPCN. activity score, % (tested at 7.5 µM), hits read low. AID 1814, 2009. alpha-synuclein 5'UTR reporter, activators screen. hit rate 7.1% among 300,000; in the data active = activity score below about -60%
An asterisk follows results filed as active.

SMILES	aSyn 5UTR act
[O-]/[N+](=C\c1ccncc1)c1ccc(Br)cc1	-225*
O=C1C=C(N2CCCCCC2)C(=O)N1c1ccc(Cl)cc1	-171*
CCOC(=O)N1CCC(Nc2nc3ccccc3nc2NS(=O)(=O)c2ccc(Cl)cc2)CC1	-88*
O=S(=O)(Nc1cccc(-c2ccc(N3CCCCCC3)nn2)c1)c1cccc(F)c1	-108*
Clc1ccccc1-c1nnc(-c2cccs2)o1	-215*
CN(C)CCNC(=O)c1csc(Nc2cccc3ccccc23)n1	57
CCOc1ccc(N=NC2C(=O)N(C(N)=S)N=C2C)cc1 (configuration not stated)	-142*
COc1cc(C)ccc1OCCOc1c(C)cccc1Cl	-108*
COc1ccc2nc(SCc3cccc(C)c3)nc(C)c2c1	-106*
CC1Cc2ccccc2N1C(=O)/C=C/c1cccc(F)c1 (configuration not stated)	-170*
O=[N+]([O-])c1cccc(-c2nc(-c3ccncc3)no2)c1	-89*
O=C(Nc1nnc(CCN2CCOCC2)s1)c1ccccc1	-67*
CC1CCC(C(C)C)C(OC(=O)Cn2c(-c3ccc(Cl)cc3)[n+](C)c3ccccc32)C1 (configuration not stated)	61
Clc1ccc(/C=N/N2CCCCC2)cc1	-103*
O=C(/C=C/c1ccco1)Oc1cc(Br)cc(/C=N/NC(=O)c2ccccc2O)c1	96
CN(c1ccc(C(=O)Nc2ccc3c(c2)OCO3)cc1)S(C)(=O)=O	-103*
O=[N+]([O-])c1cc2c(c(CSc3ncccn3)c1)OCOC2	-63*
CCOc1ccc(Nc2nc3cc(S(=O)(=O)N(CC)CC)ccc3o2)cc1	78
O=C(C1CC(c2ccccc2O)=NO1)N1CCCCC1 (configuration not stated)	-112*
O=C(Nc1ccc2c(c1)OCO2)c1ccc2nc[nH]c2c1	-112*
Cc1ccc(C(=O)N/N=C\c2ccccc2[N+](=O)[O-])cn1	-111*
Cc1c(C(=O)NCc2ccco2)sc2nc(-c3ccccc3)cn12	-83*
CCCc1cc(C(=O)NCC(C)C)no1	-106*
COc1ncccc1-c1nnn(-c2ccccc2Br)n1	-88*
CCOCc1nnc(NC(=O)c2ccc(OC)cc2)s1	-73*
SMILES	aSyn 5UTR act
O=C(Nc1nc2cc3c(cc2s1)OCO3)C1CC1	-161*
CC(=O)c1cc(C#N)c(SCc2ccc(F)cc2)nc1C	-98*
Cc1c(Cc2ccc3c(c2)OCO3)sc(NC(=O)c2ccc3ccccc3c2)c1C(N)=O	-80*
CC1CCC(=O)N(CCSc2ccccc2)CC1 (configuration not stated)	-116*
Oc1[nH]c2ccccc2c1N=Nc1cccc(Cl)c1	-87*
CCCn1nnc(NC(=O)c2sc3ccccc3c2Cl)n1	-104*
N#Cc1c(-c2ccc(Cl)cc2)ccn2nc(C3CCCCC3)nc12	-164*
O=C(CC(Nc1ccc(F)cc1)C(=O)OCC(=O)c1cccs1)c1ccccc1 (configuration not stated)	-113*
CCOc1c(Br)cc(CNc2ccc3c(c2)OCCO3)cc1OC	97
COc1ccc(Nc2nc(CC(C)=O)ns2)cc1	-109*
COc1ccc(CCn2c(=N)c(C(=O)N3CCN(C)CC3)cc3c(=O)n4ccccc4nc32)cc1	-65*
Cc1nc2c(ccc3nc(NC(=O)c4ccc5c(c4)OCCO5)sc32)s1	-117*
c1ccc(CSc2n[nH]c(-c3ccco3)n2)cc1	-64*
Cc1ccccc1-c1nc(-c2ccc(NC(=O)c3cccs3)cc2)no1	-187*
Cc1ccc(NC(=O)c2ccc(OC(F)(F)F)cc2)cc1S(=O)(=O)N(C)C	-76*
Cc1ccc(-c2cc(-c3ccccc3)nc(Cl)n2)cc1	-72*
Cc1ccc(S(=O)(=O)Nc2cccc3cccnc23)c([N+](=O)[O-])c1	71
CC(C)(C)C(=O)Nc1ccc(-c2csnn2)cc1	-74*
COc1ccc(N=Nc2n(C)c3ccccc3[n+]2C)cc1	103
COc1ccccc1-c1nc(-c2ccc(Br)o2)no1	-95*
CCC(=O)Nc1cccc(NC(=S)NC(=O)c2ccccc2Cl)c1	-82*
CC(C)Nc1ccc(Nc2ccnc3cc4ccccc4cc23)cc1	99
COc1ccccc1C(=O)NC(=S)N1CCCc2ccccc21	-167*
CCOC(=O)c1ccc(NC(=O)Oc2ccccc2)cc1	-66*
Cc1csc(NC(=O)Cc2ccc(Cl)cc2)n1	-81*

Bioassay records: PubChem BioAssay, Broad Institute
